Screens: PubChem BioAssay, National Center for Advancing Translational Sciences (NCATS)
Most compounds without a hit are left out; they make up all but 3.8% or so of the library.
HepG2 viability = qHTS for Inhibitors of TGF-b: Cytotox Counterscreen. HepG2 CAGA-GFP viability, ATP luminescence, 18 h. Potency, µM (series often up to 46.1 µM), for the others: top-dose activity change, negative = cytotoxicity, hits mostly cytotoxic. hit rate 0.76% among 410,000
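CellTiter-Glo luminescence gave cytotoxicity after 18 hours at 37 degrees C. The cells were HepG2 CAGA-GFP in 1% FBS DMEM, stimulated with 500 pg/mL TGF-beta after compound addition. %Activity was normalised to no-cell wells (complete cell-killing) and DMSO (no toxicity), and curves were fitted and classified.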
HT1080 IDH1KD tx = qHTS for induction of synthetic lethality in tumor cells producing 2HG: qHTS for the HT-1080-IDH1KD cell line; HT-1080 IDH1 knockdown viability, ATP luminescence, 48 h; Potency, µM (top dose mostly 46.1 µM), for the others: top-dose activity, negative = toxicity, actives largely listed as cytotoxic; hit rate 2% among 360,000; AID 686971, 2013;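 also: 0% = DMSO wells and -100% = cell-free medium wells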
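After a 2 h attachment period, IDH1KD HT-1080 cells took pin-transferred compound for 48 h at 37 °C; ATP-based luminescence after 10 min room-temperature reagent incubation reported viability.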
S2 tox = Viability Counterscreen for Primary qHTS for Inhibitors of ATXN expression; S2 cells (HEK-293 line with an ATXN2-luciferase reporter) viability, CellTiter-Fluor protease fluorescence, 24 h; hit rate 0.49% among 400,000; Potency, µM (highest dose often 56.7 µM), most hits filed as cytotoxic; also: nearly all actives have a fitted effect of over 40% in size
ATXN2 expr inh = Primary qHTS for Inhibitors of ATXN expression. HEK-293 ATXN2-luciferase reporter, luminescence, 24 h. Potency, µM (series often up to 57 µM), for the others: at the highest dose activity change, negative = inhibition, actives largely listed as inhibitors. hit rate 0.72% among 360,000. AID 1745845, 2022; also: % is scaled to controls: 0 for no effect and ±100 for the full control effect; nearly all actives have a fitted effect of over 55% in size
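ATXN2-luciferase reporter cells (luciferase flanked by upstream and downstream ATXN2 gene portions) were treated 24 h at 37 °C with compounds at up to 57 uM. SteadyGlo luminescence gave expression; GF-AFC fluorescence gave viability.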
HT1080-NT tox = qHTS for induction of synthetic lethality in tumor cells producing 2HG: qHTS for the HT-1080-NT fibrosarcoma cell line | HT-1080-NT fibrosarcoma viability, CellTiter-Glo ATP luminescence, 48 h | Potency, µM (series often up to 46.1 µM), inactives show at the highest dose activity, negative = less viability, actives largely listed as cytotoxic | hit rate 1.6% among 360,000 | AID 686970, 2013;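 also: NT is the 2HG producing partner of a matched IDH1 knockdown line; 0% = DMSO-treated cells and -100% = media-only wells without cells; nearly all actives have a fitted effect of over 55% in size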
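Viability by CellTiter-Glo luminescence after 48 h compound exposure at 37C of HT-1080-NT cells (750/well, RPMI, 5% FBS). % activity scaled between DMSO wells and medium-only wells, then curve-fitted and categorized by curve class.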
TGFb SMAD3 inh = qHTS for Inhibitors of TGF-b; HepG2 CAGA-GFP TGF-b/SMAD3 reporter, GFP fluorescence, 18 h; TGF-beta stimulated, 500 pg/mL final; Potency, µM (highest dose often 46.1 µM), for the others: at the top dose activity, negative = inhibition, hits mostly inhibitors; hit rate 1.2% among 410,000; AID 588855, 2011; also: % is scaled to controls: 0 for no effect and ±100 for the full control effect; nearly all actives have a fitted effect of over 65% in size
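Using HEPG2 CAGA-GFP reporter cells at 1000 cells/well, we pinned test compounds, stimulated with recombinant TGF-beta (500 pg/mL final) and measured total well GFP after 18 h.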
* hit, by the source's call; i = inactive; ? = inconclusive; nt = no result given. Calls follow the shape of the dose curve; as a rule, active = well fitted curve in the direction sought with a large enough effect; inconclusive = small, poorly fitted or top-dose-only effect, or another doubt; inactive = no such curve, though single readings can be large; an effect the other way counts as inactive or inconclusive. Potency is read from the fitted curve at half-maximal effect.

SMILES	HepG2 viability	HT1080 IDH1KD tx	S2 tox	ATXN2 expr inh	HT1080-NT tox	TGFb SMAD3 inh
CCN1CCCC1CNC(=O)c1ccc2c(c1)NC(=O)/C(=C\c1ccc(C)cc1)S2 (stereo not drawn)	16µM*	0%	nt	nt	?	?
CCn1cc(CN2CCC(C(=O)Nc3ccc(Oc4ccccc4F)cc3)CC2)c(C)n1	-27%	?	i	-17%	-13%	-7%
C/C(=N\NC(N)=S)c1cc(-c2ccccc2)c(-c2ccccc2)s1	-41%	?	?	?	?	13µM*
CCc1ccc(OCc2ccccc2C(=O)Nc2ccc3nc(C)cc(N)c3c2)cc1	4µM*	nt	nt	17µM*	nt	4µM*
Cc1ccc2c(CSc3nncn3C)cc(=O)oc2c1C	10µM*	12%	i	-21%	4%	0%
NC(c1csc(Nc2ccc(C(F)(F)F)cn2)n1)C1CCCCC1 (stereo not drawn)	-87%	18µM*	i	?	?	?
COc1ccc(C(=O)N/N=C(\C)c2ccccn2)cc1OC	-48%	10µM*	?	?	-27%	?
NC(c1csc(Nc2cc(Oc3ccccc3)ncn2)n1)C1CCCCC1 (stereo not drawn)	-114%	4.6µM*	?	?	?	?
CCN(CC(=O)NC(C)(C)C)Cc1nc2c(Br)cc(Br)cc2c(=O)[nH]1	-14%	?	?	18µM*	-4%	?
CCOc1cc(CNCC(C)C)cc(Cl)c1OCc1ccccc1	-17%	-20%	?	nt	-22%	-20%
CCn1c(-c2ccccc2F)nc2cc(NC(C)=O)cc(C(=O)N(C)Cc3cn(C)nc3C)c21	nt	nt	i	nt	nt	nt
CN(C)c1ccc(/C=C/c2nccc3ccccc23)cc1	-52%	nt	nt	nt	nt	72%
COC(=O)C1=C(C(=O)OC)[C@@H]2N(Cc3ccccc3)c3ccccc3[C@@]23C[C@@H](C(=O)OC)N(C(C)=O)C3=N1	-15%	7%	?	-10%	3%	-11%
Cc1cccc(C)c1NC(=O)Cn1c(=O)n(Cc2ccco2)c(=O)c2ccc(C(=O)NC3CCCC3)cc21	-9%	nt	i	10%	nt	6%
O=C(Nc1ccc(F)c(Cl)c1)C1Cc2c(-c3ccccc3Oc3ccccc3)ccnc2O1 (stereo not drawn)	-26%	0%	?	?	13µM*	?
Cc1ccc(-c2nn(-c3ccccc3)cc2C(N)=O)o1	-19%	2%	i	19%	4%	0%
Cc1cc(Nc2cccc(C(F)(F)F)c2)nc2ccc(NC(=O)c3cccnc3)cc12	-99%	nt	18µM*	?	nt	?
O=C(c1cncs1)N(Cc1cc2cc3c(cc2nc1N1CCOCC1)CCC3)CC1CCCO1 (stereo not drawn)	nt	nt	i	nt	nt	nt
CC(=O)c1cccc(NC(=O)C2Cc3c(-c4cccc(C(C)=O)c4)ccnc3O2)c1 (stereo not drawn)	-6%	-15%	i	?	-25%	-3%
O=C(COC(=O)C12CC3CC(CC(Cl)(C3)C1)C2)NCc1ccco1	-3%	nt	nt	nt	nt	-5%
CCCc1c(-c2ccc(Cl)cc2)ncn1CCc1ccccc1OC	nt	?	35µM*	?	?	nt
COC(=O)[C@@H]1CCCN1C(=O)c1c(OC)cc(=O)n2c1CCN(Cc1ccc3c(c1)CCO3)CC2	nt	nt	i	nt	nt	nt
Cc1cc(=O)c(C(=O)NCCc2ccccn2)c2n1-c1ccccc1SC(c1cccs1)C2 (stereo not drawn)	nt	nt	i	nt	nt	nt
Cc1cc(F)ccc1N1CCC(N2CCN(CCC(C)C)C(CCO)C2)CC1 (stereo not drawn)	-19%	?	i	-30%	18µM*	7%
Cc1ccc(CNC(=O)C2CCCN(S(=O)(=O)c3ccc4c(c3)oc(=O)n4C)C2)cc1 (stereo not drawn)	-5%	nt	i	7%	nt	?
SMILES	HepG2 viability	HT1080 IDH1KD tx	S2 tox	ATXN2 expr inh	HT1080-NT tox	TGFb SMAD3 inh
CCCN1C(=O)C(Cc2nc3ccccc3c(=O)n2CC)c2cc(Br)ccc21 (stereo not drawn)	-30%	nt	nt	nt	nt	7.9µM*
O=C1c2[nH]nc(-c3ccc(Br)cc3)c2C(c2cccc(O)c2)N1c1ccc(Cl)cc1 (stereo not drawn)	14µM*	nt	nt	?	nt	7.1µM*
CCC1(C2CCN(C(=O)c3cc4ccccc4o3)CC2)NC(=O)N(CCc2scnc2C)C1=O (stereo not drawn)	nt	nt	i	nt	nt	nt
O=C1C=CC(=O)N1Cc1ccccc1	-78%	18µM*	?	?	2.6µM*	?
COc1ccc(OC)c(-c2nc(CN3CCCCC3c3cccnc3)c(C)o2)c1 (stereo not drawn)	0%	0%	i	-12%	-17%	-8%
Cc1c(C(=O)N2CCOc3ccc(Cl)cc3C2)sc2ncnc(NCCc3ccccn3)c12	nt	nt	i	nt	nt	nt
CNc1ccc(C=O)cc1Cl	9%	nt	nt	nt	nt	4%
Fc1ccc(NC(=S)N2CCCN(c3ccc(C(F)(F)F)cn3)CC2)c(F)c1	-40%	?	i	nt	23µM*	?
COc1ccccc1C1NC(c2ccc3c(c2)OCO3)=CC(c2cc(Br)ccc2O)N1 (stereo not drawn)	-35%	nt	nt	nt	nt	?
CN(C)CCCN(C(=O)c1ccc(C(=O)c2ccccc2)cc1)c1nc2cc3c(cc2s1)OCCO3	-89%	?	i	-20%	?	14µM*
CC(=O)Nc1nc(C)c(-c2csc(Nc3cccc(C(C)=O)c3)n2)s1	-12%	-4%	?	nt	?	?
O=[N+]([O-])c1cnc(Sc2ccncn2)c([N+](=O)[O-])c1	-99%	-24%	?	nt	-2%	?
O=C(c1ccccc1)N1CCN(C(=O)c2ccc([N+](=O)[O-])cc2)CC1	8%	10%	i	5%	10%	-2%
O=C(Cn1cccn1)N1CCOc2c(cc(-c3ncc(C(F)(F)F)cc3Cl)cc2OCC2CCCO2)C1 (stereo not drawn)	nt	nt	i	nt	nt	nt
COc1ccc(C2CC(O)(c3ccccc3)Oc3c(C)ccc(C(C)C)c32)cc1 (stereo not drawn)	-33%	nt	nt	nt	nt	16µM*
COc1ccc2nc(/N=C/c3c(C)[nH]n(-c4ccc(C)cc4)c3=O)sc2c1	8.9µM*	?	i	4%	?	-23%
O=C(NCc1ccncc1)c1cnn(-c2ncc3c(n2)-c2ccccc2CC3)c1C1CC1	nt	nt	i	nt	nt	nt
CCS(=O)(=O)n1nc(-c2ccc(C)cc2)nc1N	5%	19%	i	-12%	21%	-2%
